Results taken from PubChem BioAssay AID1159580 (chemical genetic matrix, 2015).
The whole screen tested about 5,500 compounds, of which about 2,000 (36%) were called active. Another 18% or so got no clear call; they are omitted. Cut-off read from the data, not from the text of the source: active = normalized growth mostly below about 0.91 (no sharp cut-off); inconclusive = no clear call, values can overlap the other calls; inactive = mostly above about 0.92. The list shows a part of the results.

Assay: chemical genetic growth profiling, strain panel (AID 1159580);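 note: tested at 20 µM; growth read once vehicle control cultures reached saturation at 30 °C; 1 = growth at the plate median or of vehicle wells; lower values mean less growth of the strain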
Conditions: S. cerevisiae deletion strains, growth OD

Measured: normalized growth

COc1ccc(/C=C/c2cc(O)cc(O[C@@H]3O[C@H](CO)[C@@H](O)[C@H](O)[C@H]3O)c2)cc1
inactive: locus YBR021W, strain FUR4, active compounds read low 1.02 | locus YBR229C, strain ROT2, active compounds read low 0.955 | locus YCL029C, strain bik1, active compounds read low 0.984 | locus YDL035C, strain GPR1, active compounds read low 0.972 | locus YDL074C, strain BRE1, active compounds read low 1.02 | locus YDL101C, strain DUN1, active compounds read low 1 | locus YDL134C, strain PPH21, active compounds read low 1 | locus YDL185W, strain tfp1, active compounds read low 0.974 | locus YDL192W, strain arf1, active compounds read low 0.994 | locus YDR101C, strain arx1, active compounds read low 1.01 | locus YDR150W, strain NUM1, active compounds read low 0.997 | locus YDR162C, strain NBP2, active compounds read low 0.977 | locus YDR318W, strain mcm21, active compounds read low 0.986 | locus YDR388W, active compounds read low 1 | locus YDR502C, strain sam2, active compounds read low 0.998 | locus YEL061C, strain CIN8, active compounds read low 0.994 | locus YER110C, active compounds read low 0.987 | locus YER155C, strain BEM2, active compounds read low 1.02 | locus YER167W, strain BCK2, active compounds read low 0.978 | locus YGL078C, strain dbp3, active compounds read low 0.987 | locus YGL086W, strain mad1, active compounds read low 1.02 | locus YGL248W, strain PDE1, active compounds read low 0.989 | locus YGR135W, strain pre9, active compounds read low 0.994 | locus YGR252W, strain gcn5, active compounds read low 0.964 | locus YHR030C, strain SLT2, active compounds read low 1 | locus YHR079C, strain IRE1 (second series), active compounds read low 0.995 | locus YHR094C, strain hxt1, active compounds read low 0.989 | locus YHR129C, strain ARP1, active compounds read low 0.994 | locus YHR200W, strain rpn10, active compounds read low 0.983 | locus YIL066C, strain RNR3, active compounds read low 0.968 | locus YIL073C, strain SPO22, active compounds read low 1.01 | locus YIL125W, strain kgd1, active compounds read low 0.985 | locus YIR030C, strain dcg1, active compounds read low 0.997 | locus YJL095W, strain BCK1, active compounds read low 1.04 | locus YJL134W, strain LCB3, active compounds read low 0.994 | locus YJL168C, strain set2, active compounds read low 0.998 | locus YJL187C, strain SWE1 (second series), active compounds read low 1.01 | locus YJR043C, strain POL32, active compounds read low 0.993 | locus YKL009W, strain mrt4, active compounds read low 1 | locus YKL068W, active compounds read low 0.979 | locus YKL085W, strain MDH1 (second series), active compounds read low 0.982 | locus YKL085W, strain MDH1, active compounds read low 0.982 | locus YKL190W, strain CNB1, active compounds read low 1.01 | locus YKR001C, strain vps1, active compounds read low 1.01 | locus YLR039C, strain RIC1, active compounds read low 0.99 | locus YLR058C, strain SHM2, active compounds read low 0.986 | locus YLR102C, strain apc9, active compounds read low 0.987 | locus YLR262C, strain YPT6, active compounds read low 0.961 | locus YLR268W, strain sec22, active compounds read low 1.03 | locus YLR330W, strain CHS5, active compounds read low 0.996 | locus YLR342W, strain FKS1 (second series), active compounds read low 0.995 | locus YLR371W, strain rom2, active compounds read low 0.978 | locus YLR418C, strain cdc73, active compounds read low 0.984 | locus YML016C, strain PPZ1, active compounds read low 0.992 | locus YML032C, strain rad52, active compounds read low 0.97 | locus YML124C, strain tub3, active compounds read low 0.987 | locus YMR078C, strain ctf18, active compounds read low 0.994 | locus YMR223W, strain ubp8, active compounds read low 0.985 | locus YMR307W, strain GAS1, active compounds read low 0.965 | locus YNL067W, strain RPL9B, active compounds read low 1.03 | locus YNL128W, strain TEP1, active compounds read low 1 | locus YNL233W, strain BNI4, active compounds read low 1.04 | locus YNL250W, strain rad50, active compounds read low 0.965 | locus YNL271C, strain bni1, active compounds read low 1 | locus YNL298W, strain CLA4, active compounds read low 1.01 | locus YNL307C, strain MCK1, active compounds read low 0.995 | locus YNL322C, strain KRE1, active compounds read low 0.984 | locus YNR052C, strain pop2, active compounds read low 1 | locus YOL006C, strain TOP1, active compounds read low 1.05 | locus YOL012C, strain htz1 1.36 | locus YOL147C, strain pex11, active compounds read low 0.988 | locus YOR061W, strain CKA2, active compounds read low 0.971 | locus YOR069W, strain VPS5, active compounds read low 0.993 | locus YOR136W, strain idh2, active compounds read low 0.992 | locus YOR144C, strain elg1, active compounds read low 0.985 | locus YOR184W, strain ser1, active compounds read low 0.979 | locus YOR316C, strain cot1, active compounds read low 0.999 | locus YPL055C, strain LGE1, active compounds read low 1.01 | locus YPR119W, strain clb2, active compounds read low 0.998 | locus YPR141C, strain kar3, active compounds read low 0.982 | locus YPR163C, strain tif3, active compounds read low 0.991 | locus YPR167C, strain met16, active compounds read low 0.992 | strain wtn01, active compounds read low 1.01
